An excerpt weighted towards active compounds, which were near 7.4% of everything screened.
M1 antag = antagonists of rat M1 muscarinic receptor | P08482 | CHO-M1 cells, Fluo-4 calcium, ACh EC80 antagonist mode; hits give low values | B-score at 10 µM | 3.4% of 64,000 active;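 active means calcium fluorescence response, raw or row-and-column corrected B-score, differing from the plate sample mean either way at a set confidence level, mostly lower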
FXIa mix inh = factor XIa (human) inhibition, mixture screen; P03951; AID 680; 0.19% of 62,000 active; inhibition, % at 5 µM; purified FXIa, fluorogenic substrate, pooled mixtures;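 further: each value is inhibition by a whole ten-compound pool holding the compound; 0% = enzyme with no mixture and 100% = wells lacking enzyme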
FXIIa inh mix = inhibitors of human coagulation factor XIIa, pooled mixtures | 0.2% of 62,000 active | P00748 | inhibition, % at 5 µM | AID 684 | purified FXIIa, fluorogenic substrate;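 further: 0% = enzyme without compound and 100% = no enzyme blank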
D1 allo mod = D1 dopamine receptor (human) allosteric modulation; P21728; HEK293 D1, CRE-luciferase, dopamine EC30 potentiation; actives deviate in either direction; B-score at 10 µM; 5.9% of 58,000 active; AID 641;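 active means luminescence count or its row- and column-corrected plate score outside the 99.7% band of the plate's sample wells, on either side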
hDAT+cocaine = changed human dopamine transporter uptake under cocaine IC80 | Q01959 | LLC-PK1 hDAT cells, [14C]-dopamine uptake with cocaine IC80; actives deviate in either direction | B-score at 10 µM | 1.3% of 110,000 active | AID 449768;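 active means Z score or B-score, a plate-position-corrected score, falls beyond the plate's 99.7% confidence bounds, in either direction; inactive means both scores lie inside the 99.7% bounds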;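 further: scored against the spread of the other compound wells on the same plate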
M1 ag = agonists of M1 muscarinic receptor | AID 626 | 3% of 64,000 active | CHO-M1 cells, Fluo-4 calcium fluorescence, agonist mode; hits give high values | B-score at 10 µM;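 active means fluorescence rise, raw or as B-score row- and column-corrected plate score, outside the 99.7% band of its plate's samples, either direction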
D1 PAM confirm = confirmation of human D1 dopamine receptor allosteric modulators. AID 642. luminescence at 10 µM. 88% of 2,200 active. HEK293 D1 CRE-luciferase, dopamine EC30 potentiation; hits give high values. shares compounds with D1 allo mod;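 active means luminescence in either of two replicates above the same-plate mean plus 3 SD of the low-dose dopamine control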
D1 ag no DA = D1 (human) signaling in absence of dopamine; shares compounds with D1 allo mod; HEK293 D1 CRE-luciferase, luminescence, no dopamine; hits give high values; luminescence at 10 µM; 0.8% of 1,900 active; AID 646; in the data active means luminescence above about 3900
Isoprot counter = isoproterenol response counter-screen activity for D1 modulators. shares compounds with D1 allo mod. HEK293 D1 CRE-luciferase, isoproterenol EC30 counter-screen. calls only at 10 µM. 63% of 2,200 active. AID 647;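 active means luminescence in either replicate above plate mean of wells with a partly effective reference agonist dose plus 3 SD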;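 further: isoproterenol raises cAMP through native beta-adrenoceptor Gs so signal bypasses D1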
Active calls of the source: *. Unless noted, no stated cut-off is given here; in the data, active means inhibition above about 20% (passing the limit was not always enough); inactive means the rest.

How did O=C1CCCC(O)=C1C(C#Cc1ccccc1)C1=C(O)CCCC1=O do in these assays?
FXIa mix inh: -3; FXIIa inh mix: 8; D1 allo mod: 3.6*; hDAT+cocaine: 1.2; D1 PAM confirm: 6888; D1 ag no DA: 1524; Isoprot counter: inactive

What do the screens show for `Cc1cc(-c2ccco2)n(CC(=O)NCc2ccccc2)n1`?
hDAT+cocaine: -1.4

How did CC(=O)c1cc(C#N)c(SCc2ccncc2)nc1C do in these assays?
M1 antag: -0.49; D1 allo mod: 5.6*; hDAT+cocaine: -0.16; M1 ag: -1.9; D1 PAM confirm: 8540*; D1 ag no DA: 1916; Isoprot counter: inactive

What do the screens show for `CC(=O)c1ccc(N2CCCCCC2)c(F)c1`?
M1 antag: -0.59; FXIa mix inh: 3; FXIIa inh mix: -1; D1 allo mod: 2.7*; hDAT+cocaine: -0.34; M1 ag: 0.65; D1 PAM confirm: 5360; D1 ag no DA: 1576; Isoprot counter: inactive

What do the screens show for `O=C(NCc1ccncc1)C12CC3CC(CC(C3)C1)C2`?
M1 antag: 0.66; FXIa mix inh: 5; FXIIa inh mix: 14; D1 allo mod: 0.95; hDAT+cocaine: -0.42; M1 ag: -0.11

Results for Cc1ccc2c(C)nc(NC3=NCN(Cc4ccccc4)CN3)nc2c1 ?
M1 antag: -1.3; FXIa mix inh: -14; FXIIa inh mix: 3; D1 allo mod: -1.1; M1 ag: -0.18

How did CCSc1nnc(NC(=O)CCNS(=O)(=O)c2cc(Br)cnc2N)s1 do in these assays?
M1 antag: 0.0047; FXIa mix inh: -3; FXIIa inh mix: 6; D1 allo mod: 0.13; hDAT+cocaine: -0.69; M1 ag: 0.059

Results for CCC(=O)Nc1c(C#N)c2nc3ccccc3nc2n1-c1ccccc1C ?
M1 antag: 0.0037; FXIa mix inh: -11; FXIIa inh mix: 6; D1 allo mod: 3.7; hDAT+cocaine: 0.48; M1 ag: -0.19

How did N#Cc1ccc(CSc2nnc(-c3ccccc3)n2Cc2ccco2)cc1 do in these assays?
hDAT+cocaine: 1.2

What do the screens show for `O=C(COC(=O)C1CCN(S(=O)(=O)c2cccc3cccnc23)CC1)c1ccc(F)cc1`?
hDAT+cocaine: 0.57

Results for CCOc1ccc(C(C)=O)cc1COc1ccc(-n2cnnn2)cc1 ?
M1 antag: -0.9; FXIa mix inh: 3; FXIIa inh mix: -16; D1 allo mod: 5.9*; hDAT+cocaine: 1.6; M1 ag: -0.24; D1 PAM confirm: 15484*; D1 ag no DA: 1632; Isoprot counter: active

Results for CCNc1nc(NCC)nc(OCCOC(C)=O)n1 ?
hDAT+cocaine: -0.053

How did CCOc1ccccc1C1NC(=O)NC(C)=C1C(=O)OC1CCCCC1 (configuration not stated) do in these assays?
M1 antag: 0.49; FXIa mix inh: 10; FXIIa inh mix: -1; D1 allo mod: 4.2*; hDAT+cocaine: 0.49; M1 ag: 1.3; D1 PAM confirm: 5388*; D1 ag no DA: 1456; Isoprot counter: inactive

Results for Cc1ccc(N(CC(=O)Nc2ccc(S(=O)(=O)N3CCOCC3)cc2)S(C)(=O)=O)cc1C ?
M1 antag: 1.3; FXIa mix inh: 3; FXIIa inh mix: -2; D1 allo mod: 1.8; hDAT+cocaine: 2; M1 ag: 0.035

What do the screens show for `c1ccc(C2CC(c3ccccc3)n3ncnc3N2)cc1` (configuration not stated)?
M1 antag: 0.13; FXIa mix inh: 7; FXIIa inh mix: 9; D1 allo mod: 4.4*; hDAT+cocaine: 1.7; M1 ag: -0.36; D1 PAM confirm: 6308*; D1 ag no DA: 1700; Isoprot counter: inactive
